Screening data as filed in PubChem BioAssay.
Most compounds without a hit are left out; they make up all but 6.9% or so of the library.
MCF10A rerep – DNA re-replication induction in MCF 10a cells | MCF 10A DNA re-replication, Hoechst nuclear intensity, 48 h | actives 2.9% (n = 350,000) | Potency, µM (doses to about 46.1 µM), actives largely listed as activators; also: nearly all actives have a fitted effect of over 50% in size
SW480 rerep – DNA re-replication induction in SW480 cells | SW480 DNA re-replication, Hoechst DNA content imaging, 48 h | Potency, µM (series often up to 46.1 µM), actives largely listed as activators | actives 1.8% (n = 340,000) | AID 624297; also: nearly all actives have a fitted effect of over 55% in size
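DNA re-replication was detected as more nuclei of elevated Hoechst intensity after 48 hr exposure to compound (23 nL pinned per well of 250 cells).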
Vif-APOBEC3F blk – Vif-A3F binding inhibition; HeLa A3F-eYFP + Vif (tagged APOBEC3F with the HIV-1 protein that degrades it), YFP fluorescence increase; Potency, µM (top dose mostly 46.1 µM); actives 0.2% (n = 390,000); also: nearly all actives have a fitted effect of over 65% in size
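Fluorescence increase (Ex 488/Em 500-530) after overnight compound treatment at 37 deg C flags inhibition of Vif-driven A3F-eYFP loss in stable HeLa A3F-eYFP/Vif cells seeded overnight beforehand.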
IL1B secr inh – inhibitors of inflammasome signaling (IL-1 beta secretion); THP-1 LPS/ATP IL-1B secretion, AlphaLISA, 16 h; stronger effect = lower value; activity change, % at 57.5 µM; actives 4.7% (n = 360,000); AID 743279; in the data active = activity change below about -50%; inconclusive = mostly about -30% to -49%
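Secreted IL-1B measured by AlphaLISA bead assay after 16 h compound exposure of THP-1 cells; compounds (final up to 57.5 uM) added 1 h before LPS (250 ng/mL) and ATP (1.25 mM) stimulation; lower signal means less secretion.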
Giardia kill – kills Giardia lamblia; Giardia lamblia trophozoite viability; AID 540267; actives 0.15% (n = 340,000); activity change, % at 7.66 µM, hits read low; in the data active = activity change below about -80%; inconclusive = between about -30% and that limit;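 also: parasites exposed to compound for two days anaerobically before the ATP read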
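ATP-content bioluminescence gauges trophozoite survival. Cells (100/well) receive compound and incubate anaerobically for 48 hrs at 37 deg C; detection reagent follows for 15-30 min at room temperature.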
Vif-A3G inh – Vif-A3G binding inhibition; Q9HC16; HeLa A3G-eYFP + Vif (tagged APOBEC3G with the HIV-1 protein that degrades it), YFP fluorescence, overnight; Potency, µM (doses to about 46.1 µM), usual class: inhibitors; actives 0.076% (n = 410,000); AID 602310; also: nearly all actives have a fitted effect of over 60% in size
Target sequence (Q9HC16 whole entry, looked up): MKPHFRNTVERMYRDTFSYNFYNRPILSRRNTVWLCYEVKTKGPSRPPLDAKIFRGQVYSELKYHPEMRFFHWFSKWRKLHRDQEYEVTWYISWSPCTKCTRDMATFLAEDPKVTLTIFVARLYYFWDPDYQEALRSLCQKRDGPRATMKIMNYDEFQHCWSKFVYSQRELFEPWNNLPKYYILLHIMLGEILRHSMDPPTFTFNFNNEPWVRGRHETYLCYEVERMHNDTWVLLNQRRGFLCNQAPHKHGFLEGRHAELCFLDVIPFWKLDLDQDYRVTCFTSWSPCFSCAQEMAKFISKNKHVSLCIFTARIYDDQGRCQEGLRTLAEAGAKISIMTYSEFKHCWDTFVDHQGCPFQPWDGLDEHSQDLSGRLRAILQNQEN
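HeLa cells stably expressing Vif and C-terminally eYFP-tagged A3G, seeded overnight at 37 deg C, then exposed to compound by pintool overnight at 37 deg C. Rise in yellow fluorescence (Ex 488/Em 500-530, Acumen) marks blocked Vif-driven A3G degradation.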
Numbers stand for hits; [ ] = remark or other dose. Unless noted, calls follow the shape of the dose curve; as a rule, active = well fitted curve in the direction sought with a large enough effect; inconclusive = small, poorly fitted or top-dose-only effect, or another doubt; inactive = no such curve, though single readings can be large; an effect the other way counts as inactive or inconclusive.

What do the screens show for `NC(Cc1ccc(F)cc1)c1csc(Nc2ccc(C(F)(F)F)cn2)n1` (centres undefined)?
IL1B secr inh: -55; Vif-A3G inh: inactive

Results for CCOC(=O)N1CCN(c2nc(-c3ccccc3)c3ccccc3n2)CC1 ?
MCF10A rerep: 8.2µM; SW480 rerep: 16µM; Vif-APOBEC3F blk: inactive; IL1B secr inh: inactive; Giardia kill: inactive; Vif-A3G inh: inactive

What do the screens show for `Cc1cccc(C(=O)Nc2ccc(C(=O)/C=C/c3cccnc3)cc2)c1`?
MCF10A rerep: inconclusive; SW480 rerep: 21µM; Vif-APOBEC3F blk: inactive; IL1B secr inh: -78; Giardia kill: inactive; Vif-A3G inh: inactive

Results for CCN(CC)CCNC(=O)c1nn(-c2ccc(Cl)cc2)c2c1CCc1cc(OC)ccc1-2 ?
MCF10A rerep: inconclusive; SW480 rerep: inconclusive; Vif-APOBEC3F blk: inactive; IL1B secr inh: -103; Giardia kill: inactive; Vif-A3G inh: inconclusive

What do the screens show for `Cc1ccn(-c2ccc([N+](=O)[O-])cc2)n1`?
MCF10A rerep: inactive[0.0737 µM]; SW480 rerep: 20.6µM; Vif-APOBEC3F blk: inactive; IL1B secr inh: inactive; Giardia kill: inactive; Vif-A3G inh: inactive

How did COc1ccc(OC)c(CNC(=O)Cc2ccc(NC(=O)N3CCSc4ncccc43)cc2)c1 do in these assays?
Vif-APOBEC3F blk: inactive; Vif-A3G inh: inactive

Results for CCCCc1ccc(NC(=O)CN2C(=O)C3CCCCC3C2=O)cc1 (centres undefined) ?
MCF10A rerep: inconclusive; SW480 rerep: inactive; Vif-APOBEC3F blk: inactive; IL1B secr inh: -76; Giardia kill: inactive; Vif-A3G inh: inactive

Results for COc1cccc2c1C(CO)N1C(C#N)C3CC(C(=O)O)C(C1C2)N3C (centres undefined) ?
MCF10A rerep: inactive; SW480 rerep: 0.92µM; Vif-APOBEC3F blk: inactive; IL1B secr inh: -116; Giardia kill: inconclusive; Vif-A3G inh: inactive

Results for CCN(CC)CCNC(=O)c1ccc(NC(=O)c2cccc(S(=O)(=O)N3c4ccccc4CC3C)c2)cc1 (centres undefined) ?
MCF10A rerep: inactive; SW480 rerep: inconclusive; Vif-APOBEC3F blk: inactive; IL1B secr inh: inactive; Giardia kill: inactive; Vif-A3G inh: inactive

What do the screens show for `CCOC(=O)c1cccc(-n2nnc3c(sc4nc(C)c(Br)c(C)c43)c2=O)c1`?
Vif-APOBEC3F blk: inactive; Vif-A3G inh: inactive

Results for O=C/C(=C\Nc1ccccn1)c1nc2ccccc2o1 ?
MCF10A rerep: 20.6µM; SW480 rerep: inconclusive; Vif-APOBEC3F blk: 28.2µM; IL1B secr inh: inactive; Giardia kill: inactive; Vif-A3G inh: inconclusive

How did COc1ccc(OC)c(NS(=O)(=O)c2ccc(-c3cc(C)no3)s2)c1 do in these assays?
Vif-APOBEC3F blk: inactive; Vif-A3G inh: inconclusive

What do the screens show for `COc1nc(-c2ccc(C)cc2)ccc1-c1noc(-c2cccnc2)n1`?
MCF10A rerep: 21µM; SW480 rerep: inactive; Vif-APOBEC3F blk: inactive; IL1B secr inh: inactive; Giardia kill: inactive; Vif-A3G inh: inactive

Results for O=C1C(Cl)=C(NCCN2CCOCC2)C(=O)c2ccccc21 ?
MCF10A rerep: inactive; SW480 rerep: inconclusive; Vif-APOBEC3F blk: inactive; IL1B secr inh: -95.8; Giardia kill: inactive; Vif-A3G inh: inactive

Results for COc1ccc(C(C[N+](=O)[O-])c2c(-c3ccccc3)cc3ccccn23)c(OC)c1 (centres undefined) ?
MCF10A rerep: 16.4µM; SW480 rerep: inconclusive; Vif-APOBEC3F blk: inactive; IL1B secr inh: inactive; Giardia kill: inactive; Vif-A3G inh: inconclusive

Results for COc1cc(OC)c(OC)cc1/C=C/c1cc(C(=O)O)c2ccccc2n1 ?
MCF10A rerep: inactive; SW480 rerep: inactive; Vif-APOBEC3F blk: inactive; IL1B secr inh: inactive; Giardia kill: inactive; Vif-A3G inh: inactive

What do the screens show for `CCC(CC)NCc1ccc2c(c1)c1ccccc1n2CC`?
MCF10A rerep: 20.6µM; SW480 rerep: inactive; Vif-APOBEC3F blk: inactive; IL1B secr inh: -54.2; Giardia kill: inactive; Vif-A3G inh: inactive

How did Clc1cccc(Nc2ncnc3ccc(Br)cc23)c1 do in these assays?
MCF10A rerep: inactive; SW480 rerep: inactive; Vif-APOBEC3F blk: inactive; IL1B secr inh: -57.8; Giardia kill: inactive; Vif-A3G inh: inactive

How did CCC(c1nnnn1CC1CCCO1)N(CCCO)Cc1cc2cccc(C)c2[nH]c1=O (centres undefined) do in these assays?
MCF10A rerep: inactive; SW480 rerep: inactive; Vif-APOBEC3F blk: inactive; IL1B secr inh: inactive; Giardia kill: inactive; Vif-A3G inh: inactive

How did N#C/C(=C(/O)COc1ccccc1)c1nc2ccccc2s1 do in these assays?
MCF10A rerep: inconclusive; SW480 rerep: inconclusive; Vif-APOBEC3F blk: inactive; IL1B secr inh: inactive; Giardia kill: inactive; Vif-A3G inh: inactive

How did CCN1CCN(c2ccc(S(=O)(=O)N3CCCCC3)cc2NC(=O)c2ccc(C)c(C)c2)CC1 do in these assays?
MCF10A rerep: inactive; SW480 rerep: inactive; Vif-APOBEC3F blk: inactive; IL1B secr inh: inactive; Giardia kill: inactive; Vif-A3G inh: inactive

Results for CCOc1cc(/C=C2\C(=N)N3N=C(S(C)(=O)=O)SC3=NC2=O)ccc1OCCOc1cccc(OC)c1 ?
MCF10A rerep: 23µM; SW480 rerep: inactive; Vif-APOBEC3F blk: inactive; IL1B secr inh: inactive; Giardia kill: inactive; Vif-A3G inh: inactive

Results for CS(=O)(=O)c1ccc2nc(NC(=O)c3ccc(NS(=O)(=O)c4ccc(F)c(F)c4)cc3)sc2c1 ?
MCF10A rerep: inconclusive; SW480 rerep: inactive; Vif-APOBEC3F blk: inactive; IL1B secr inh: inactive; Giardia kill: inactive; Vif-A3G inh: inactive

How did N=c1c(-c2nc3ccccc3[nH]2)cc(C(=O)c2cccs2)nn1-c1ccccc1 do in these assays?
MCF10A rerep: inactive; SW480 rerep: inactive; Vif-APOBEC3F blk: inactive; IL1B secr inh: inactive; Giardia kill: inactive; Vif-A3G inh: inactive

How did COc1ccc(Nc2nc(N)c([N+](=O)[O-])c(N3CCCC3)n2)cc1 do in these assays?
MCF10A rerep: inconclusive; SW480 rerep: inconclusive; Vif-APOBEC3F blk: inconclusive; IL1B secr inh: inactive; Giardia kill: inactive; Vif-A3G inh: inactive

How did CN(C)c1ccc(C(=O)/C=C/c2ccccc2)cc1 do in these assays?
MCF10A rerep: inconclusive; SW480 rerep: inconclusive; Vif-APOBEC3F blk: inconclusive; IL1B secr inh: -101.8; Giardia kill: inconclusive; Vif-A3G inh: inactive

How did O=C(Nc1ccc2c(c1)OCCO2)c1ccc(Cl)cc1 do in these assays?
MCF10A rerep: inactive; SW480 rerep: inactive; Vif-APOBEC3F blk: inactive; IL1B secr inh: inactive; Giardia kill: inactive; Vif-A3G inh: inactive

Results for O=C(c1ccc(S(=O)(=O)Cc2ccccc2Cl)c([N+](=O)[O-])c1)N1CCOCC1 ?
MCF10A rerep: inactive; SW480 rerep: inconclusive; Vif-APOBEC3F blk: inactive; IL1B secr inh: -99.8; Giardia kill: inactive; Vif-A3G inh: inconclusive
